# Screen size: about 370,000 compounds; about 2,800 (0.76%) were called active. No stated cut-off is given here; in the data, active means inhibition above about 21%; inactive means the rest. The entries come from a sample that favours actives as a whole.
# Target: E3 ubiquitin-protein ligase UHRF1 (Homo sapiens) (UniProt Q96T88)
# Experiment: UHRF1 methylated DNA binding inhibitors, primary screen, counter-screen for MBD2 inhibitor project, biochemical, TR-FRET, human UHRF1, single concentration (AID 687016);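 further: UHRF1 SRA domain binding a hemimethylated CpG hairpin DNA probe; 0% = median of test compound wells and 100% = reference inhibitor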
# Conditions: UHRF1 binding to methylated oligo, at 4.4 µM, stronger effect = higher value
# E3 ubiquitin-protein ligase UHRF1 (Homo sapiens), sequence (Q96T88 whole entry, looked up, the tested form may be a part): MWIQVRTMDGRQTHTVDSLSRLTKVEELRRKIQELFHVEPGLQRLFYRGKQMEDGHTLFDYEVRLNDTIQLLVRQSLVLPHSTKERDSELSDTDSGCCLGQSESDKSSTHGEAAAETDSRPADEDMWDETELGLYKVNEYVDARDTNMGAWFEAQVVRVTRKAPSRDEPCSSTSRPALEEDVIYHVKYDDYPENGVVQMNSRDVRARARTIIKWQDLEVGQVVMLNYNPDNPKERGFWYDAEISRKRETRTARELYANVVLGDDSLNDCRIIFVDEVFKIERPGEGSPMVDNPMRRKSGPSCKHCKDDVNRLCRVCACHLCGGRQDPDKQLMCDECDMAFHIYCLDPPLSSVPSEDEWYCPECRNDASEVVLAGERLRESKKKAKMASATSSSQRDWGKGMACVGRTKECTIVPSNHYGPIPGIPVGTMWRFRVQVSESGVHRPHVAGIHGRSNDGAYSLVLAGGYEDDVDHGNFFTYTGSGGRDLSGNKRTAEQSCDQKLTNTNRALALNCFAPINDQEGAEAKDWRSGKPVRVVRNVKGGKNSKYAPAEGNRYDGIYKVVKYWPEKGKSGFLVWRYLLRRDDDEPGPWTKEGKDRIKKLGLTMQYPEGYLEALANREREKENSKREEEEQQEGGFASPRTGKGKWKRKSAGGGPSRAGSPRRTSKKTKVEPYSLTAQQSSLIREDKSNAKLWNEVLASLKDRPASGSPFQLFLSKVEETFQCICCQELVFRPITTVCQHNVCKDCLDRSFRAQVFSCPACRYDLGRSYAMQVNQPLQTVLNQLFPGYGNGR
row,SMILES,inhibition
1,COc1cccc(NC(=O)c2cc(S(=O)(=O)N3CCc4ccccc43)cn2C)c1,-1% (inactive)
2,COc1ccc(S(=O)(=O)N2CCc3ccccc32)cc1C(=O)Nc1cc(S(C)(=O)=O)ccc1Cl,21.6% (active)
3,CC(C)CNS(=O)(=O)CC1NCCc2ccccc21 (stereo not given),1.66% (inactive)
4,Cc1cc(/C=N/n2cnnc2)c(C)n1-c1cccc(C(=O)O)c1,60% (active)
5,CC(C)(C)c1ccc(C(=O)Nc2cc(Cl)c(Br)cc2C(=O)O)cc1,3.66% (inactive)
6,Cc1cccc(NC(=O)C2CCCN2S(=O)(=O)c2ccc(F)cc2)c1C (stereo not given),42.7% (active)
7,Cc1ccc(S(=O)(=O)N2CCN(C(=O)CCC(=O)NC3CCCc4ccccc43)CC2)cc1 (stereo not given),-0.03% (inactive)
8,Cc1cc(NS(=O)(=O)c2ccc(NC(=O)CSc3nnc(-c4ccc(C(C)(C)C)cc4)n3Cc3ccco3)cc2)nc(C)n1,-1.86% (inactive)
9,Nn1c(SCC(=O)Nc2ccc(S(N)(=O)=O)cc2)nnc1-c1n[nH]c2c1CCC2,0.51% (inactive)
10,COc1ccc(N2CCN(CCNS(=O)(=O)c3ccc(Cl)s3)CC2)cc1,-0.57% (inactive)
11,O=C(CSc1nc2ccccc2s1)NN=Cc1ccc(O)cc1O,-4.05% (inactive)
12,Cc1c(CC(=O)N2CCN(C(=O)C3COc4ccccc4O3)CC2)c(=O)oc2c(O)c(O)ccc12 (stereo not given),28.8% (active)
13,C[C@H]1CCC/C=C/C(=O)c2c(O)cc(O)cc2CC(=O)O1,0.98% (inactive)
14,O=C(NCc1ccc(Cl)cc1)NCc1ccc(Cl)cc1,24.9% (active)
15,O=C(COc1ccccc1)Nc1ccc(N2CCN(C(=O)c3cccs3)CC2)cc1,44.9% (active)
16,C[C@H]1CN([C@@H](C)CO)S(=O)(=O)c2ccc(-c3cccc(F)c3)cc2O[C@@H]1CN(C)C,0.38% (inactive)
17,Cc1cc(C)c(C#N)c(SCC(=O)NN2CC(=O)N(c3ccccc3F)CC2=O)n1,1.74% (inactive)
18,O=C(NCC1COc2ccccc2O1)c1ccc(NC(=O)c2cc(F)ccc2F)cc1 (stereo not given),-0.34% (inactive)
19,CCOc1cc2[nH]c(=S)n(CCCN3CCCC3=O)c(=O)c2cc1OCC,-0.84% (inactive)
20,Cc1cc(C(=O)NNC(=O)c2cccc(S(=O)(=O)N3CCOCC3)c2)c2ccccc2n1,-0.61% (inactive)
21,Cc1cc(Br)cn2c(Cc3ccccc3C(F)(F)F)c(C3CCCCC3)nc12,11.3% (inactive)
22,CN(C)Cc1cn(-c2ccc(-c3noc4c3C(=O)N(CC(=O)N3CCOCC3)CC4)cc2)nn1,2.67% (inactive)
23,O=C(Cn1cnc2c(nnn2Cc2ccc(F)cc2)c1=O)NCc1ccc2c(c1)OCO2,21.8% (active)
24,C[C@H](C(=O)N(C)c1ccccc1)[C@@H](O)c1ccc(Cl)cc1,-0.97% (inactive)
25,Cc1ccc(-n2c(SCC(=O)Nc3cccc4ccccc34)nnc2-c2ccco2)cc1,-0.24% (inactive)
26,CC1(C)Cc2c(C#N)c(SCc3nc4ccccc4[nH]3)nc(N3CCOCC3)c2CO1,25.8% (active)
27,CC(=O)c1cccc(-c2ccc(CN3C(CC(C)C)C(=O)N(Cc4cn(CC5CCCCC5)nn4)CCS3(=O)=O)cc2)c1 (stereo not given),21% (active)

row,SMILES,inhibition
1,CC(=O)Nc1c(-c2ccc(C)cc2)nc2ccc(Cl)cn12,-0.52% (inactive)
2,C[C@H]1[C@H](NC(=O)c2cccc(N(C)C)c2)CC[C@@]23CCCN2C(=O)CCC[C@@H]13,0.44% (inactive)
3,CCOC(=O)[C@]12CCCCC/C=C\1N(Cc1ccc(OC)cc1)C(=O)[C@H]2CC(=O)NCc1ccc(C)o1,-2.03% (inactive)
4,O=C(C1CCCN1S(=O)(=O)c1ccccc1)N1CCc2ccccc2C1 (stereo not given),1.67% (inactive)
5,COc1ccc(-c2nn(-c3ccccc3)cc2CN2CCCO2)c(F)c1,-0.87% (inactive)
6,Nc1ncnc2c1ncn2[C@@H]1O[C@H](C(=O)NCC(F)(F)F)[C@@H](O)[C@H]1O,-0.85% (inactive)
7,CCCCOCCCNC(=O)C[C@H]1C[C@@]2(C(=O)OC)C(=C[C@H](C(C)(C)C)O[C@@H]2C)N(CCc2ccc(OC)c(OC)c2)C1=O,-0.73% (inactive)
8,OCc1ccc(-c2ccccc2)c(-c2ccccc2)c1,-1.66% (inactive)
9,CCOC(=O)[C@]12CCCCC/C=C\1N(Cc1ccc(OC)cc1)C(=O)[C@H]2CC(=O)N1CCOCC1,-3.09% (inactive)
10,CCCCNC(=O)C[C@H]1C[C@@]2(C(=O)OC)C(=C[C@H](COCc3ccccc3)O[C@@H]2C)N(Cc2ccc(Cl)cc2Cl)C1=O,1.55% (inactive)
11,CCc1cccc(OC2OC(CO)C(O)C(O)C2NC(C)=O)c1 (stereo not given),1.52% (inactive)
12,Cc1ccc(-c2nnc(SCC(=O)Nc3ccc(Oc4ccccc4)cc3)n2Cc2ccco2)cc1,-0.31% (inactive)
13,Cc1ccc2nc3c(cc(C(=O)NCCc4ccccc4)c(=N)n3CC3CCCO3)c(=O)n2c1 (stereo not given),-6.46% (inactive)
14,CC(C)c1ccc(C(=O)OC2CCOC2=O)cc1 (stereo not given),0.68% (inactive)
15,COC(=O)c1ccc(NC(=S)NN2CCOCC2)cc1,-1.42% (inactive)
16,O=C(CSc1nnc(-c2ccccn2)n1-c1ccc(Cl)cc1)Nc1ccccc1-c1ccccc1,-0.44% (inactive)
17,O=C(CN1CCCCC1)NC(=O)Nc1ccccc1F,-2.79% (inactive)
18,COC(=O)Cc1c(O)ccn(Cc2cccc(C(F)(F)F)c2)c1=O,-0.17% (inactive)
19,O=C(NCc1cccs1)C1CCN(S(=O)(=O)c2ccccc2[N+](=O)[O-])CC1,4.97% (inactive)
20,COC(=O)[C@@]12CCCCC3=C1N(CCC3)C(=O)[C@H]2CC(=O)NCc1cccc2ccccc12,-1.21% (inactive)
21,CN(C)CCNC(=O)Cc1ccc([N+](=O)[O-])cc1,-0.93% (inactive)
22,Cc1ccc(-c2nn(-c3ccc(F)cc3)cc2C(=O)NCC(c2cccs2)N2CCOCC2)cc1 (stereo not given),-1.94% (inactive)
23,CCCNC(=O)Nc1ccc2c(c1)C(=O)N(C)[C@H]1CC[C@H](CC(=O)NCC3CCCCC3)O[C@@H]1CO2,10.6% (inactive)
24,Cc1nc(SCC(=O)NC2CCCCC2C)c(C#N)c(C)c1C (stereo not given),3.02% (inactive)
25,CCC(C(=O)OC)n1cnc2scc(-c3ccc(C)cc3)c2c1=O (stereo not given),0.64% (inactive)
26,O=S(=O)(Cc1ccccc1)c1nc2ccccc2n1Cc1ccccn1,0.93% (inactive)
27,COc1cc2[nH]c(=S)n(Cc3ccc(C)o3)c(=O)c2cc1OC,-2.92% (inactive)

row,SMILES,inhibition
1,O=C(Nc1cc(F)cc(F)c1)OC1CCC12CCC(c1ccccc1)CC2 (stereo not given),-0.77% (inactive)
2,Cc1noc(C)c1NC(=O)Nc1ccc2c(c1)C(=O)N([C@H](C)CO)C[C@H](C)[C@@H](CN(C)C(=O)Nc1ccccc1)O2,22.9% (active)
3,CN(C)[C@@H]1C(=O)C(C(N)=O)=C(O)[C@@]2(O)C(=O)C3=C(O)c4c(O)ccc(Cl)c4[C@@H](O)[C@H]3C[C@@H]12,35.1% (active)
4,CC(OC(=O)/C=C/c1ccccc1)C(=O)Nc1ccc(C(N)=O)cc1 (stereo not given),-0.02% (inactive)
5,Nn1c(SCC(=O)N2c3ccccc3Sc3ccccc32)nnc1-c1n[nH]c2c1CCC2,2% (inactive)
6,O=C(CSc1nc2ccccc2nc1N1CCCCC1)N1CCN(S(=O)(=O)c2cccc([N+](=O)[O-])c2)CC1,-2.11% (inactive)
7,O=C(COC(=O)c1ccccc1C(=O)N1CCN(c2ccccc2)CC1)NCc1ccccc1,-3.11% (inactive)
8,Nc1ncnc2c1ncn2[C@@H]1O[C@H](C(=O)N2CCSC2)[C@@H](O)[C@H]1O,2.48% (inactive)
9,COc1ccc(NC(=O)C2(C)Cc3c(-c4cccc(NC(C)=O)c4)ccnc3O2)cc1OC (stereo not given),3.78% (inactive)
10,Cc1c(C=O)n(C)n(-c2ccccc2)c1=O,25.1% (active)
11,CCCCC(=O)N[C@@H]1CC[C@@]23CCCN2C(=O)CCC[C@H]3[C@H]1C,-2.76% (inactive)
12,COc1ccc(C(=O)OCC(=O)c2ccc(C)c(S(=O)(=O)N3CCOCC3)c2)cc1OC,-0.9% (inactive)
13,Cc1cnc(C(=O)N2CCCC(C(=O)c3ccc(C(F)(F)F)cc3)C2)cn1 (stereo not given),22% (active)
14,CCOC(=O)C(=O)N(Cc1ccccc1)c1ccccc1C(=O)Nc1cc(OC)ccc1OC,1.4% (inactive)
15,O=C(CSc1nnc(-c2cccc(Cl)c2)n1Cc1ccco1)Nc1ccc(OCc2ccccc2)cc1,-1.67% (inactive)
16,Cc1ccc(S(=O)(=O)NCCSC(C)(C)C)cc1,-0.21% (inactive)
17,CC(C)(C)NC(=O)NC(=O)CN1CCC(Cc2ccccc2)CC1,38.1% (active)
18,O=C(NCCOc1ccccc1F)Nc1ccc(Br)cc1,4.11% (inactive)
19,COc1ccc(C(=O)N2CCC(C(=O)Nc3ccc(C)cc3)CC2)cc1,98.2% (active)
20,COc1cccc(C(=O)NC(=O)Nc2nc(C)cc(C(F)(F)F)n2)c1,0.01% (inactive)
21,S=C(NC1CCCCC1)NN1CCOCC1,32.8% (active)
22,CNS(=O)(=O)c1cccc(C(=O)NC2CCCc3ccccc32)c1 (stereo not given),-0.54% (inactive)
23,COc1ccc(CSc2nnc(SCC(=O)Nc3ccccc3C(F)(F)F)s2)cc1,2.07% (inactive)
24,O=C(CN1CCCCC1)Nc1ccccc1Cl,45.6% (active)
25,Fc1cccc(Cc2c(-c3cccc(Cl)c3)nc3ccc(Br)cn23)c1,1.63% (inactive)
26,CCCc1nc2c3ccccc3ccn2c1Cc1ccccc1C(F)(F)F,22.9% (active)

# — PubChem BioAssay AID687016 (The Scripps Research Institute Molecular Screening Center, 2013)
